Here are results for two compounds from the supplement of paper PMC5373622, “Screening for AMPA receptor auxiliary subunit specific modulators” (PLoS ONE, 2017).

SMILES strings stand for the structures. A number with no mark means an inactive call.

The test system of the experiment is GRIA2. Kind of experiment: glutamate-evoked VSD slope (GluSlope), % of maximal glutamate response; higher = potentiation (PAM), active = hit call of the paper. The settings on record: 10 µM; glutamate: EC50 (3-4 uM); clone: A2R-stg (HEK293 GluA2flip(R) + stargazin). The protocol:
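lower means inhibition (NAM); Primary voltage-sensitive dye (FLIPR Blue) screen on TetON HEK293 cells expressing GluA2flip(R) with stargazin (A2R-stg). Compound at 10 uM was preincubated for 290 s, then about EC50 glutamate (3-4 uM) was added; fluorescence was read on an FDSS at 1 Hz. GluSlope is expressed as % of the mean maximal-glutamate (1 mM) slope after vehicle subtraction. Hits deviated more than 3 SD from the plate EC50-glutamate wells. One well per compound.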
For `Cc1ccccc1OCC(=O)Nc1cc(C(=O)N2CCCC2)cn(C)c1=O`, the “glutamate-evoked VSD slope” value is 58.2%. As for `Cc1ccc(-n2nc3c(c2-n2cccc2)CN(C(=O)c2cnccn2)C3)cc1C`, the “glutamate-evoked VSD slope” value is 61.4%.
